Hits are enriched below; roughly 1.4% of the tested compounds scored in any of these assays.
Sa ugtP lethal: growth inhibition of S. aureus ugtP deletion strain | S. aureus RN4220 ugtP deletion, OD600 growth, 16 h | growth inhibition, % (concentration not given with the values) | 330,000 compounds, 0.54% hits | AID 1259309; in the data active = growth inhibition above about 68%
BJeLR viability: kills HRASV12-expressing BJeLR cells | BJeLR (HRASV12) viability, CellTiter-Glo ATP luminescence, 48 h | inhibition, % (concentration not given with the values) | 300,000 compounds, 0.17% hits; in the data active = inhibition above about 50%
Sa RN4220 lethal: kills Staphylococcus aureus RN4220 | S. aureus RN4220 growth, OD600, 16 h | inhibition, % (no concentration beside the values) | 330,000 compounds, 0.33% hits; in the data active = inhibition above about 85%
PrPC TRFRET: inhibitors of human cell surface prion protein PrPC; P04156; TR-FRET read-out; inhibition, % at 13.8 µM; 370,000 compounds, 0.43% hits; in the data active = inhibition above about 24%
SARS 3CLpro inh-1: SARS-CoV 3CLpro protease inhibition; AID 1706; recombinant SARS-CoV 3CLpro, quenched FRET peptide cleavage; inhibition, % at 6 µM; 290,000 compounds, 0.14% hits; in the data active = inhibition above about 12%
VHR inh abs: inhibitors of human VHR1 phosphatase (DUSP3); P51452; recombinant VHR phosphatase, pNPP absorbance; inhibition, % at 13.3 µM; 290,000 compounds, 0.52% hits; AID 1654; in the data active = inhibition above about 50%
Target sequence (P51452 whole entry, looked up): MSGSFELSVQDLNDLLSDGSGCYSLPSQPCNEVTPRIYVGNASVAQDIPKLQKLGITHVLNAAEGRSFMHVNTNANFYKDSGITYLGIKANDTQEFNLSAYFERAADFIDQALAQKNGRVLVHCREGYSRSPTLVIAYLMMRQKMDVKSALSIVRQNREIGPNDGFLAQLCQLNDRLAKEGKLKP
SARS 3CLpro inh-2: SARS 3CLpro inhibition, confirmation assay; AID 1879; inhibition, % at 6 µM; 380 compounds, 36% hits; QFRET protease activity assay; shares compounds with SARS 3CLpro inh-1; in the data active = inhibition above about 13%
A number is an active result.

How did NC1=NC[C@H](Cc2ccccc2)N1CCCCC1CCCCC1 do in these assays?
Sa ugtP lethal: inactive; BJeLR viability: inactive; Sa RN4220 lethal: inactive; PrPC TRFRET: inactive; VHR inh abs: inactive

What do the screens show for `NCCCCCc1cn(C(CO)C(=O)NCCCCCCCCCCC(=O)N2CCNCC2)nn1` (centres undefined)?
Sa ugtP lethal: inactive; Sa RN4220 lethal: inactive

How did COc1ccc(S(=O)(=O)N(C)CC2Oc3c(NC(=O)c4ccncc4)cccc3C(=O)N(C(C)CO)CC2C)cc1 (centres undefined) do in these assays?
Sa ugtP lethal: inactive; Sa RN4220 lethal: inactive

How did NC(=O)CCn1c(C(=O)c2cccc([N+](=O)[O-])c2)c2ccccc2[n+]1[O-] do in these assays?
Sa ugtP lethal: inactive; BJeLR viability: inactive; Sa RN4220 lethal: inactive; PrPC TRFRET: inactive; SARS 3CLpro inh-1: 26; VHR inh abs: inactive; SARS 3CLpro inh-2: 26

How did COC(=O)c1cc(-c2ccccc2)sc1N do in these assays?
Sa ugtP lethal: inactive; BJeLR viability: inactive; Sa RN4220 lethal: inactive; PrPC TRFRET: inactive; SARS 3CLpro inh-1: 51; VHR inh abs: inactive; SARS 3CLpro inh-2: inactive

How did Cc1ccc(-n2nnnc2SCC(=O)NC(C(=O)O)(c2ccccc2)c2ccccc2)cc1C do in these assays?
Sa ugtP lethal: inactive; BJeLR viability: inactive; Sa RN4220 lethal: inactive; PrPC TRFRET: inactive; SARS 3CLpro inh-1: 14; VHR inh abs: inactive; SARS 3CLpro inh-2: inactive

How did O=C(NCc1ccco1)C(c1ccco1)N(Cc1cccs1)C(=O)Cn1nnc2ccccc21 (centres undefined) do in these assays?
Sa ugtP lethal: inactive; BJeLR viability: inactive; Sa RN4220 lethal: inactive; PrPC TRFRET: inactive; SARS 3CLpro inh-1: 14.2; VHR inh abs: inactive; SARS 3CLpro inh-2: inactive

How did CC(C)C(NC(=O)c1ccccc1)C(=O)N1CCc2ccccc21 (centres undefined) do in these assays?
Sa ugtP lethal: inactive; Sa RN4220 lethal: inactive

Results for Oc1ccccc1-c1cc(C(F)(F)C(F)F)nc(-c2ccccc2)n1 ?
Sa ugtP lethal: inactive; BJeLR viability: inactive; Sa RN4220 lethal: inactive; PrPC TRFRET: inactive; SARS 3CLpro inh-1: inactive; VHR inh abs: inactive

What do the screens show for `O=C(NCc1ccco1)C(c1cccs1)N(Cc1ccccc1)C(=O)Cn1nnc2ccccc21` (centres undefined)?
Sa ugtP lethal: inactive; BJeLR viability: inactive; Sa RN4220 lethal: inactive; PrPC TRFRET: inactive; SARS 3CLpro inh-1: 20.3; VHR inh abs: inactive; SARS 3CLpro inh-2: 28.7

Results for COc1ccc(/C(O)=C2/C(=O)C(=O)N(Cc3cccnc3)C2c2ccncc2)cc1F (centres undefined) ?
Sa ugtP lethal: inactive; BJeLR viability: inactive; Sa RN4220 lethal: inactive; PrPC TRFRET: inactive; SARS 3CLpro inh-1: inactive; VHR inh abs: inactive

What do the screens show for `CC(C)c1ccc(N2C(=O)NC(=O)C(=CC=Cc3ccco3)C2=O)cc1`?
Sa ugtP lethal: inactive; Sa RN4220 lethal: inactive

Results for O=C(COC(=O)c1cccnc1)Nc1ccc(F)cc1 ?
Sa ugtP lethal: inactive; BJeLR viability: inactive; Sa RN4220 lethal: inactive; PrPC TRFRET: inactive; SARS 3CLpro inh-1: inactive; VHR inh abs: inactive

What do the screens show for `CCN1CC2C3C(=O)N(Cc4ccccc4)C(=O)C3[C@](C)(C1=O)N2C(=O)c1ccccc1` (some centres undefined)?
Sa ugtP lethal: inactive; Sa RN4220 lethal: inactive

What do the screens show for `CCOc1ccc(C2C(C(=O)c3ccc(C)o3)=C(O)C(=O)N2c2nc(C)c(C(=O)OC)s2)cc1` (centres undefined)?
Sa ugtP lethal: inactive; BJeLR viability: inactive; Sa RN4220 lethal: inactive; PrPC TRFRET: inactive; SARS 3CLpro inh-1: 12.4; VHR inh abs: inactive; SARS 3CLpro inh-2: inactive

What do the screens show for `CC(C)c1ccc(N(C(=O)c2ccco2)C(C(=O)NC2CCCC2)c2ccncc2)cc1` (centres undefined)?
Sa ugtP lethal: inactive; BJeLR viability: inactive; Sa RN4220 lethal: inactive; PrPC TRFRET: inactive; SARS 3CLpro inh-1: inactive; VHR inh abs: inactive

What do the screens show for `Cc1ccc(OCC(=O)Nc2cc(C)on2)c([N+](=O)[O-])n1`?
Sa ugtP lethal: inactive; BJeLR viability: inactive; Sa RN4220 lethal: inactive; PrPC TRFRET: inactive; SARS 3CLpro inh-1: inactive; VHR inh abs: inactive

How did FC(F)Sc1ccc(NC(=S)NCc2ccccc2)cc1 do in these assays?
Sa ugtP lethal: inactive; BJeLR viability: inactive; Sa RN4220 lethal: inactive; PrPC TRFRET: inactive; SARS 3CLpro inh-1: inactive; VHR inh abs: inactive

How did Nc1c(C(O)(C(F)(F)F)C(F)(F)F)cc(C(O)(C(F)(F)F)C(F)(F)F)c2ccccc12 do in these assays?
Sa ugtP lethal: inactive; BJeLR viability: inactive; Sa RN4220 lethal: inactive; SARS 3CLpro inh-1: 14; VHR inh abs: inactive; SARS 3CLpro inh-2: inactive

How did Oc1ccc(CC2CNCCN2CCc2cccc3ccccc23)cc1 (centres undefined) do in these assays?
Sa ugtP lethal: inactive; Sa RN4220 lethal: inactive

How did COc1ccc(S(=O)(=O)c2c(O)c3ccc(C(=O)Nc4cccc(F)c4)cc3[nH]c2=O)cc1 do in these assays?
Sa ugtP lethal: inactive; BJeLR viability: inactive; Sa RN4220 lethal: inactive; PrPC TRFRET: inactive; SARS 3CLpro inh-1: 12.8; VHR inh abs: inactive; SARS 3CLpro inh-2: inactive

How did Cc1cc(NC(=O)COn2nnc3ccc(S(C)(=O)=O)cc32)ccc1Br do in these assays?
Sa ugtP lethal: inactive; BJeLR viability: inactive; Sa RN4220 lethal: inactive; PrPC TRFRET: inactive; SARS 3CLpro inh-1: 24; VHR inh abs: inactive; SARS 3CLpro inh-2: 31

What do the screens show for `CC(C)(C)OC(=O)[C@H](Cc1ccccc1)NC(=O)c1[nH]cnc1C(=O)N[C@@H](Cc1ccccc1)C(=O)OCc1ccccc1`?
BJeLR viability: inactive; PrPC TRFRET: inactive; SARS 3CLpro inh-1: 12.7; VHR inh abs: inactive; SARS 3CLpro inh-2: inactive

Results for CCOC(=O)N1C2=NC(C(=O)OC)=C(C(=O)OC)C3N(C)c4ccc(OC)cc4[C@]23CC1C(=O)OC (some centres undefined) ?
Sa ugtP lethal: inactive; Sa RN4220 lethal: inactive

Results for O=C1N/C(=N/S(=O)(=O)Cc2ccccc2)S/C1=C/c1ccc2c(c1)OCO2 ?
Sa ugtP lethal: inactive; BJeLR viability: inactive; Sa RN4220 lethal: inactive; PrPC TRFRET: inactive; SARS 3CLpro inh-1: 13; VHR inh abs: inactive; SARS 3CLpro inh-2: inactive

How did CCC(C)(C)NC(=O)C(c1cccn1C)N(C(=O)Cn1nnc2ccccc21)c1ccc(NC(C)=O)cc1 (centres undefined) do in these assays?
Sa ugtP lethal: inactive; BJeLR viability: inactive; Sa RN4220 lethal: inactive; PrPC TRFRET: inactive; SARS 3CLpro inh-1: 45.9; VHR inh abs: inactive; SARS 3CLpro inh-2: 50.4

Results for O=C(O)C1CC1C(NP(=O)(c1ccccc1)c1ccccc1)c1ccccc1 (centres undefined) ?
Sa ugtP lethal: inactive; Sa RN4220 lethal: inactive

Results for C#CCOCCOCCOCCNc1nc(N2CCN(C(=O)C(CCC(=O)O)n3cc(C(N)CC(C)C)nn3)CC2)nc(N2CCN(C(=O)C(C(C)CC)n3cc(C(N)CC(C)C)nn3)CC2)n1 (centres undefined) ?
Sa ugtP lethal: inactive; Sa RN4220 lethal: inactive

How did O=C(Oc1ccc(Cl)cc1N1C(=O)CCC1=O)c1ccco1 do in these assays?
Sa ugtP lethal: inactive; BJeLR viability: inactive; Sa RN4220 lethal: inactive; PrPC TRFRET: inactive; SARS 3CLpro inh-1: 15; VHR inh abs: inactive; SARS 3CLpro inh-2: 18

High-throughput results: PubChem BioAssay, several laboratories
